The source of these data is PubChem BioAssay (Tox21).

Calls of active or inactive are those of the source. Where a call stands in place of a potency, no number is given. Calls follow the shape of the full dose curve.

Sequence of Acetylcholinesterase (Homo sapiens) (P22303 whole entry, looked up): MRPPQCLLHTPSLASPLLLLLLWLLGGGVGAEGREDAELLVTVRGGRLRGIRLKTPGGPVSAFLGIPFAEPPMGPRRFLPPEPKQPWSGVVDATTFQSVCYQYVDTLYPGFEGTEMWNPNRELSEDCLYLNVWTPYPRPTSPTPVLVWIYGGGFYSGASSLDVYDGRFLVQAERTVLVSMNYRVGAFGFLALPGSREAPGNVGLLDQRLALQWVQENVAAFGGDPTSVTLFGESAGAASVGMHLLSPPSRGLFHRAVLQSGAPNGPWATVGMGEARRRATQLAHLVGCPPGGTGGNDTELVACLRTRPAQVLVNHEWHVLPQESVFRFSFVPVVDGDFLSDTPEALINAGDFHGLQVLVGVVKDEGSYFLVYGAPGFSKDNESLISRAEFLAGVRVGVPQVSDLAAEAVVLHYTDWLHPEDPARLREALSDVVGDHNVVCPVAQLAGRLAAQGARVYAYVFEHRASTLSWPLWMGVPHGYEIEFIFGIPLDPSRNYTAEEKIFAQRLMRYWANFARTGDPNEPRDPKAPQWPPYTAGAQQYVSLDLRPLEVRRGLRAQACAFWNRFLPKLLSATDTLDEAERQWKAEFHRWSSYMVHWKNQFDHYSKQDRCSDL

The assay concerns the target Acetylcholinesterase (Homo sapiens) (UniProt P22303). The assay can be described thus: Acetylcholinesterase (AChE) small molecule antagonists: enzyme-based qHTS assay with human liver microsomes (AID 1347399). Also: nearly all actives have a fitted effect of over 60% in size. The following applies: Potency: qHTS inhibition; outcome: qHTS inhibition; series mostly up to 115 µM. Summed up: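 Recombinant human AChE (50 mU/mL in the enzyme mix) and human liver microsomes (0.25 mg/mL final) were preincubated with compound and NADPH (0.25 mg/mL final) for 30 min at 37 C. Acetylthiocholine/DTNB was then added; thiocholine was read colorimetrically after 10 min at room temperature.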
For the molecule `COCCOCCOC`, the Potency entry is “inactive”. Then `OC1(c2ccc(Cl)c(C(F)(F)F)c2)CCN(CCCC(c2ccc(F)cc2)c2ccc(F)cc2)CC1`, with “inactive”; and `Cc1occc1SSc1ccoc1C`, with “inactive”; and `c1cc(-c2ccncc2)ccn1`, with “inactive”. Next, `O=P(c1ccccc1)(c1ccccc1)c1ccccc1`: “inactive”; `C/C=C(C)/C=C/C=C(C)C`: “inactive”; `CCO/C([O-])=N/c1c[n+](N2CCOCC2)no1`: “inactive”. Then `O=C(OCCOCCOC(=O)c1ccccc1)c1ccccc1`, with “inactive”; and `Clc1cc(Cl)c(Cl)c(Cl)c1Cl`, with “inactive”. On to `Oc1ccc(Cc2ccccc2O)cc1`, for which the Potency entry was “inactive”.

Take `Cc1ccc(S(=O)(=O)NC(=O)NN2CCCCCC2)cc1`: the Potency result is “inactive”. Then `CC1(C)COCN1`, with “inactive”. As to `CC(=O)Nc1ccc(C(=O)O)cc1`, the Potency entry was “inactive”. In the case of `CCC(COC(=O)CCS)(COC(=O)CCS)COC(=O)CCS`, the Potency entry was “inactive”. `O=C(Cl)c1c(Cl)c(Cl)c(C(=O)Cl)c(Cl)c1Cl`: the Potency result is “inactive”.

As to `COc1ccc(C(=O)c2ccc(C)cc2)c(O)c1`, the Potency result was “inactive”.

Regarding `O=C(O)c1cc(C(=O)O)cc(C(=O)O)c1`, the Potency result is “inactive”. On to `NC(=O)c1ccccc1N`, for which the Potency entry is “inactive”. Then `OC1CCCC1`, with “inactive”; and `CC(C)(Oc1ccc(Cl)cc1)C(=O)OCCCOC(=O)C(C)(C)Oc1ccc(Cl)cc1`, with “inactive”; and `CC(C)N=C=NC(C)C`, with “inactive”.

Consider `CCCCN(CCCC)C(=O)N(CCCC)CCCC`, for which the Potency result was “inactive”. Then `C[C@]12CC[C@@H]3c4ccc(O)cc4CC[C@H]3[C@@H]1CC[C@H]2O`, with “inactive”; and `CCO[Si](C)(CCCOCC1CO1)OCC` (stereo not given), with “inactive”. Next, `CC(=O)O[Si](C)(OC(C)=O)OC(C)=O`: “inactive”.
